An excerpt weighted towards active compounds, which were near 1.7% of everything screened.
Vif inh: inhibitors of HIV Vif; HEK293T cells, Vif self-association by quenched fluorescence, imaging, 24 h; 340,000 compounds, 0.35% hits; inhibition, % at 7.49 µM; AID 602346; in the data active means inhibition above about 50%, passing the limit was not always enough
CFTR F508del cor: correctors of CFTR F508del function in bronchial epithelial cells. CFBE cells, YFP halide quenching; stimulated with forskolin plus potentiator P3; % fluorescence drop versus neutral controls. activity (quench increase), % at 7.58 µM. 350,000 compounds, 0.36% hits. AID 720511;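 active means mean added fluorescence quench of at least 8% versus neutral control, with both replicates also reaching 8%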;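 further: cells transiently co-express mutant CFTR-F508del with the halide-sensitive YFP; corrector assay measuring rescue of mutant channel to the surface after 24 h compound exposure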
FGF22 binding: shifts melting point of recombinant human FGF22. Q9HCT0. recombinant FGF22 thermal shift, SYPRO orange fluorescence; percent of sucrose octasulfate shift, DMSO zero. activity (Tm shift, normalised), % at 9.99 µM. 340,000 compounds, 1.5% hits. AID 651658;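 active means mean Tm shift, scaled 0 neutral to 100 positive control, at about 1.3% or above, every replicate too, limit read from the data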
Target sequence (Q9HCT0 whole entry, looked up): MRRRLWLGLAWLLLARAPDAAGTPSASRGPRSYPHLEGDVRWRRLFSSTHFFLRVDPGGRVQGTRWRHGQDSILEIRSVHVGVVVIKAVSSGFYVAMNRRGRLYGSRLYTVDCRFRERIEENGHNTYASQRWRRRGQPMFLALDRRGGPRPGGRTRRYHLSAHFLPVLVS
* = called active by the depositor; i = inactive; x = no result shown.

SMILES	Vif inh	CFTR F508del cor	FGF22 binding
COc1ccc(S(=O)(=O)N2CCN(C(=O)COc3ccccc3)CC2)cc1	-13.4	4.8	43.2*
COc1cc(CN2[C@@H]3CNC[C@H]2C3c2ccc(-c3ccccc3C)cc2)cc(OC)c1 (some centres not stated)	x	-1.0	x
Nc1nonc1-c1nc2ccccc2n1CC(=O)NC1CCCC1	50.2*	x	x
COc1ccccc1NC(=O)N[C@@H]1C=C[C@H](CC(=O)NCc2ccc(Cl)c(Cl)c2)O[C@H]1CO	x	2.1	-0.3
O=C(NCC[C@@H]1CC[C@@H](NC(=O)C2CCCC2)[C@@H](CO)O1)c1cc(Cl)cc(Cl)c1	x	-3.9	0.0
CC1(C)CC(=O)/C(=C(\O)CCCN2C(=O)c3ccccc3C2=O)C(=NCC(=O)O)C1	-5.4	-3.6	42.7
CC(=O)CC1c2cc(F)ccc2C=C(c2ccsc2)N1c1ccc(C#CC2(O)CCCCC2)cc1 (configuration not stated)	x	-1.1	-0.2
CCOC(=O)C(=O)Cc1cccnn1	1.3	1.0	42.9*
CC(=O)Nc1cccc(NC(=S)Nc2ccc(F)cc2F)c1	17.8	1.8	43.3*
Cc1cc(NC(=O)c2ccccc2NS(=O)(=O)c2c(C)c(C)cc(C)c2C)no1	-13.5	x	x
O=S(=O)(c1ccccc1)N(CC1CO1)c1cc(Cl)ccc1Cl (configuration not stated)	-15.2	1.1	0.1
CCN(Cc1nc(-c2ccc(Cl)cc2)no1)CC1CCCO1 (configuration not stated)	15.7	0.8	0.1
C=CC(=O)N1C/C(=C/c2ccc(F)cc2)C(=O)/C(=C\c2ccc(F)cc2)C1	143.2*	-1.4	0.2
O=C(Cc1ccccc1)N1C[C@H]2[C@@H](c3ccccc31)[C@@H](CO)N2C(=O)C1CC1	x	0.7	0.7
Cc1noc(C)c1S(=O)(=O)Nc1cccc2c1O[C@H](CN(C)Cc1ccc(C(=O)Nc3ccccc3N)cc1)[C@H](C)CN([C@@H](C)CO)C2=O	x	-0.3	-0.5
C[C@@H]1CCCCO[C@H](CN(C)Cc2ccc3c(c2)OCO3)[C@H](C)CN([C@H](C)CO)C(=O)c2cc(NS(=O)(=O)c3cn(C)cn3)ccc2O1	x	3.6	-0.1
CC(C)NC(=O)NCC[C@@H]1CC[C@@H](NS(=O)(=O)c2ccc(-c3ccccc3)cc2)[C@H](CO)O1	x	-0.5	-0.2
O=C(Nc1nnc(-c2ccco2)o1)c1ccc(S(=O)(=O)N2CCCC2)cc1	2.2	-2.3	43.1*
O=C(Cc1ccccc1)N1CC(=O)N2[C@H](C1)[C@@H](c1ccc(C#Cc3ccccc3)cc1)[C@@H]2CO	x	8.0*	x
CCC(=O)c1ccc(OCC(=O)Nc2nn3cnnc3s2)cc1	68.1*	x	x
O=C1OCCC1=COCCCCCOC=C1CCOC1=O	70.8*	-2.0	-0.1
C[C@H](CO)N1C[C@H](C)[C@@H](CN(C)C(=O)Nc2cccc3ccccc23)Oc2ccc(NC(=O)Cc3ccccc3)cc2CC1=O	x	-0.8	1.6*
Cn1cnc(Sc2ncnc3nc[nH]c23)c1[N+](=O)[O-]	0.5	2.1	0.1
O=C(c1cc(S(=O)(=O)N2CCOCC2)c(Cl)cc1Cl)N1CCN(S(=O)(=O)c2cccc(F)c2)CC1	-3.9	-2.2	42.9*
CCc1cccc(N=c2c([N+](=O)[O-])nn(-c3ccc4c(c3)OCCO4)n2O)c1	-20.6	0.0	43.3*
SMILES	Vif inh	CFTR F508del cor	FGF22 binding
C[C@H]1CN([C@@H](C)CO)C(=O)c2ccccc2-c2ccccc2CO[C@H]1CN(C)Cc1ccc2c(c1)OCO2	x	-0.1	0.0
COc1ccc(C(=O)c2cc([N+](=O)[O-])ccc2N2CCCC2)cc1	-0.3	x	x
N#Cc1ccccc1NC(=O)C1SC(=Nc2ccccc2)C(C(=O)Nc2ccc(Cl)cc2)=C1N (configuration not stated)	-21.3	1.3	-0.1
COc1ccc(C(=O)CSc2nnc(CNc3ccc(F)cc3)o2)cc1	-11.0	1.0	0.6
CCC(=O)Nc1ccc(C(=O)CN2C(=O)NC3(CCOc4ccccc43)C2=O)cc1 (configuration not stated)	-10.5	-2.5	-0.3
C/C(=N\NC(=O)c1cccs1)c1c(O)cc(C)oc1=O	6.9	-2.7	0.0
CO[C@@H]1CN(C)C(=O)c2cc(NC(=O)c3cc(C)on3)ccc2OC[C@@H](C)N(C(=O)C2CC2)C[C@H]1C	x	1.1	0.0
CS(=O)(=O)N1[C@@H](C#N)[C@@H](c2ccc(-c3ccccc3F)cc2)[C@@H]1CO	x	-0.6	-0.2
NCCOc1ccccc1-c1ccccc1	50.4*	x	x
O=C1c2cccc3cccc(c23)C(=O)N1Cc1cccnc1	-4.9	2.4	0.2
O=C(NCCN1C(=O)S/C(=C\c2ccc(OC(F)F)cc2)C1=O)C1=COCCO1	-14.6	x	x
Cc1ccc(Nc2nc3ccccc3s2)cc1	-2.8	x	1.5*
COc1ccc(C(=O)CN2CCN(S(=O)(=O)c3cccc([N+](=O)[O-])c3)CC2)cc1OC	3.3	0.1	0.7
C[C@@H]1CN([C@H](C)CO)C(=O)c2cc(NC(=O)Nc3ccccc3)ccc2O[C@H]1CN(C)C(=O)NC1CCCCC1	x	-3.2	-0.1
Cc1ccc(S(=O)(=O)N2C[C@H]3C(=O)C[C@@H](c4ccccc4F)N(S(=O)(=O)c4ccc(C)cc4)[C@H]3C[C@H]2c2cccc3ccccc23)cc1	-5.1	-1.9	43.2*
O=C(C[C@H]1C=C[C@H](NC(=O)Nc2ccc(C(F)(F)F)cc2)[C@H](CO)O1)NCc1cc(F)cc(F)c1	x	-1.5	-0.1
Cc1ccc(S(=O)(=O)NCC[C@@H]2CC[C@@H](NC(=O)C3CCOCC3)[C@@H](CO)O2)cc1	x	-0.7	0.1
CC(C)CC1Nc2ccc(C(=O)NCCCN3CCOCC3)cc2NC1=O (configuration not stated)	15.1	-1.9	0.0
CCOC(=O)c1cnc2ccccc2c1Nc1ccc(C(=O)O)cc1	-1.0	-3.0	43.8*
Cc1noc(NS(=O)(=O)c2ccc(NC(=O)/C=C/c3ccccc3)cc2)c1C	6.9	-1.0	1.4*
O=C(C[C@H]1C=C[C@@H](NC(=O)NC2CCCCC2)[C@H](CO)O1)NCc1ccc(Cl)cc1	x	1.1	-0.1
CN1[C@@H]2c3ccc(-c4ccccc4)c(=O)n3C[C@H]1[C@H](CO)[C@H]2C(=O)Nc1nccs1	x	-1.5	-0.1
C1CC2CN(c3nc4nonc4nc3N3CCSCC3)CCN2C1 (configuration not stated)	1.4	-1.6	44.0*
CCN(c1cccc(C)c1)S(=O)(=O)c1ccc(-c2cc(C)no2)s1	7.2	9.2*	-0.1
COc1cccc(C(=O)Nc2ccc3[nH]ncc3c2)c1	-1.4	3.6	1.1
C[C@@H]1CN([C@@H](C)CO)C(=O)c2cccc(NC(=O)C3CC3)c2O[C@H]1CN(C)S(=O)(=O)c1cn(C)cn1	x	-0.2	0.0
COc1cc(/C=C/C(=O)NCc2nc3ccccc3[nH]2)cc(OC)c1OC	9.1	2.0	-0.1
CCCNC(=O)N1C[C@@H](O)COC[C@@H]2O[C@H](CC(=O)NCCCN3CCOCC3)CC[C@H]21	x	1.0	-0.3
CCn1c(COc2cccc(C)c2)nnc1SCC(=O)NC1CCCC1	6.6	0.9	0.5
COc1ccc(-c2c(C)c3ccc(O)cc3oc2=O)cc1OC	27.7	0.1	-0.1
